# In PubChem BioAssay (NCI):
# The panel holds about 83,000 compounds, 20% with a hit somewhere; the sample as a whole holds those more often.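 Cell lines were cultured in 96-well plates, exposed to a single compound concentration, and assessed for percent growth 48 hours later.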 A number with no mark means an inactive call. Active and inactive are the calls of the source. The calls were made as follows: active = growth percent below 10; inactive = the rest.
# Tests used:
# Experiment in all cases: NCI-60 one-dose screen, 48 h (100 = growth as untreated, 0 = no growth, -100 = all killed)
# Conditions in all cases: 10 µM unless noted
# NCI/ADR-RES ovarian = test system: NCI/ADR-RES ovarian
# T-47D breast = test system: T-47D breast
# BT-549 breast = test system: BT-549 breast
# MDA-MB-435 melanoma = test system: MDA-MB-435 melanoma
# SW-620 colon = test system: SW-620 colon
# HCC-2998 colon = test system: HCC-2998 colon
# KM12 colon = test system: KM12 colon
# MCF7 breast = test system: MCF7 breast
# HCT-116 colon = test system: HCT-116 colon
SMILES,growth (NCI/ADR-RES ovarian),growth (T-47D breast),growth (BT-549 breast),growth (MDA-MB-435 melanoma),growth (SW-620 colon),growth (HCC-2998 colon),growth (KM12 colon),growth (MCF7 breast),growth (HCT-116 colon)
CC(=O)O[C@H](C[C@H](C(C)C)N(C)C(=O)[C@@H](NC(=O)[C@H]1CCCCN1C)C(C)C)c1nc(C(=O)N[C@@H](Cc2ccccc2)C[C@H](C)C(=O)O)c(C)s1,1.59% (active),45.7%,-8.43% (active),-27% (active),25.5%,14%,15.6%,–,–
Cc1cc(NC(=O)NCc2ccc(N3C(N)=NC(N)=NC3(C)C)cc2)ccc1S(=O)(=O)F,112%,59.7%,42%,32.7%,23.9%,5.34% (active),16.2%,23.2%,23.3%
CCn1c2ccccc2c2cc(C(=O)c3cccc4c3CCCN4)ccc21,92.7%,104%,98.1%,97.6%,96.1%,104%,94.9%,96.5%,105%
COC(=O)[C@@H](C)C[C@H](Cc1ccccc1)NC(=O)c1csc([C@@H](C[C@H](C(C)C)N(C)C(=O)[C@H](C)NC(=O)[C@H]2CCCN2C)OC(C)=O)n1,92.4%,50.9%,36.9%,-27.1% (active),28.5%,62.8%,30.7%,–,–
CC(=O)O[C@H](C[C@H](C(C)C)N(C)C(=O)[C@@H](NC(=O)[C@H]1CCCN1C)C(C)C)c1nc(C(=O)N[C@@H](Cc2ccccc2)C[C@H](C)C(=O)O)c(C)s1,5.87% (active),50.6%,-22.7% (active),-5.47% (active),25.1%,21.9%,8.49% (active),–,–
NC(=O)C(Br)c1ccccc1 (configuration not stated),105%,95.3%,77.6%,94.1%,117%,96.4%,96.9%,–,82.8%
COc1ccc(/C=C\c2cc(OC)c(OC)c(OC)c2)cc1NS(=O)(=O)c1ccc(Cl)cc1,35.2%,59.9%,83.5%,3.63% (active),73.6%,74.8%,50.4%,–,61.8%
CCOC(=O)[C@@H](C)C[C@H](Cc1ccccc1)NC(=O)c1csc([C@@H](C[C@H](C(C)C)N(C)C(=O)[C@@H](NC(=O)[C@H]2CCCCN2C)C(C)(C)CC)OC(C)=O)n1,14.7%,70.7%,-40.2% (active),-60.8% (active),21.9%,11.9%,1.89% (active),24.2%,0% (active)
C[CH2][Sn]([Cl])([Cl])[CH2]C.Oc1ccccc1C=NCCN=Cc1ccccc1O,106%,90%,117%,108%,99.7%,–,106%,131%,112%
CCOC(=O)[C@@H](C)C[C@H](Cc1ccccc1)NC(=O)c1csc([C@@H](C[C@H](C(C)C)N(C)C(=O)[C@H](CCC(C)C)NC(=O)[C@H]2CCCCN2C)OC(C)=O)n1,4.75% (active),64.9%,-24.5% (active),-1.75% (active),25.4%,10%,13.9%,–,–
CC1(C)C(C(=O)c2cn(CCCCF)c3ccccc23)C1(C)C,98.1%,78.6%,100%,108%,99.1%,116%,102%,89%,90.4%
O=[N+]([O-])CC(O)C(Cl)(Cl)Cl (configuration not stated),104%,89.6%,58%,103%,95.8%,106%,107%,95.5%,102%
NC(=Nc1ccccc1)N[N+](=O)[O-],101%,97%,88.5%,118%,97.8%,98.8%,106%,100%,101%
COC(=O)[C@@]1(O)C[C@H]2O[C@]1(C)n1c3ccccc3c3c4c(c5c6ccccc6n2c5c31)C(=O)NC4,-40.2% (active),-37.4% (active),-73.9% (active),-90.2% (active),-19.7% (active),-53.4% (active),-13.9% (active),-40.7% (active),-4.08% (active)
O=C1C(Cl)=C(N2CCOCC2)C(=O)c2ccccc21,90.9%,-23% (active),106%,67%,-16.5% (active),108%,102%,93.4%,–
CCCC[C@H](NC(=O)[C@H]1CCCCN1C)C(=O)N(C)[C@H](C[C@@H](OC(C)=O)c1nc(C(=O)N[C@@H](Cc2ccccc2)C[C@H](C)C(=O)OCC)cs1)C(C)C,4.37% (active),38.6%,-25.6% (active),-6.84% (active),24.6%,14.5%,13.1%,–,–
COc1cc(C=Nc2cc(Cl)cc(Cl)c2)ccc1N(CCCl)CCCl,85.2%,95.4%,85.4%,95.5%,75.5%,–,51.1%,84.2%,90.4%
CC(C)=CC1C(C(=O)OCc2cccc(Oc3ccccc3)c2)C1(C)C (configuration not stated),95%,81.5%,100%,91.9%,94.8%,94.5%,97.3%,–,84.8%
CCCCC1(CCC)C(=O)NC(=S)NC1=O,102%,92.3%,107%,116%,109%,106%,109%,95.7%,99.2%
CCOC(=O)[C@@H](C)C[C@H](Cc1ccccc1)NC(=O)c1csc([C@@H](C[C@H](C(C)C)N(C)C(=O)[C@@H](NC(=O)[C@H]2CCCCN2C)C(C)(C)C)OC(C)=O)n1,6.69% (active),62.7%,-27.2% (active),-66.4% (active),26.2%,-2.49% (active),3.85% (active),13.8%,2.35% (active)
CCOC(=O)[C@@H](C)C[C@H](Cc1ccccc1)NC(=O)c1csc([C@@H](C[C@H](C(C)C)N(C)C(=O)[C@@H](NC(=O)[C@H]2C[C@H](O)CCN2C)C(C)C)OC(C)=O)n1,45.3%,79.4%,-31.9% (active),-40.9% (active),25.1%,19.6%,5.96% (active),20%,-12.6% (active)
O=C(c1ccccc1O)c1[nH]c(Cl)c(Cl)c1-n1c(C(=O)c2ccccc2O)cc(Cl)c1Cl,-3.31% (active),-10.1% (active),-5.5% (active),3.49% (active),7.86% (active),15.3%,-19.3% (active),1.43% (active),0.716% (active)
C=C1C[C@](OC)([C@H](O)C(=O)N[C@@H](OC)[C@@H]2C[C@@H](O)C(C)(C)[C@@H](C[C@@H](COC)OC)O2)O[C@H](C)[C@@H]1C,-42.3% (active),-7.29% (active),–,-83.3% (active),-64.3% (active),–,-41.8% (active),-52.6% (active),-16.7% (active)
Cc1ccc(Nc2nc3c(s2)C2=CC[C@@H]4[C@H](CC[C@]5(C)C(=O)CC[C@@H]45)[C@@]2(C)CC3)cc1,57.2%,43.8%,–,44.3%,0.485% (active),78.2%,34.7%,13.9%,-25.4% (active)
O=C(O)C(O)C(O)C1[O][Sb]([c]2ccc([N+](=O)[O-])cc2)[O]C1CO (configuration not stated),111%,–,114%,107%,103%,105%,108%,93.9%,104%
Clc1ccc(CO/N=C(\Cn2ccnc2)c2ccc(Cl)cc2Cl)c(Cl)c1,-12.2% (active),101%,–,-13.2% (active),8.71% (active),3.92% (active),-1.07% (active),0.337% (active),-79.3% (active)
Nc1nc([Se])c2ncn(C3OC(CO)C(O)C3O)c2n1 (configuration not stated),41.5%,93.5%,–,74.3%,82.1%,88.7%,82.5%,42.9%,28.1%
COC(=O)[C@@]1(C)CC[C@]2(C)CC[C@]3(C)C4=CC(=O)c5c(cc(O)c(O)c5C)[C@]4(C)CC[C@@]3(C)[C@@H]2C1,63.4%,–,82.1%,58.5%,60.3%,76.7%,50.4%,41.9%,31.3%
COc1ccc2nc(NC(=O)COc3cc(/C=C\c4cc(OC)c(OC)c(OC)c4)ccc3OC)sc2c1,-5.38% (active),–,55.4%,-45.1% (active),25.5%,45.5%,16.8%,16.9%,12.6%
